According to PubChem BioAssay AID1259421 (Broad Institute, 2018):
Values joined by “and” are separate entries in the source; they are usually repeats but may differ in a detail not shown here. Equal entries are not always repeated. The whole screen tested about 6,400 compounds, of which about 610 (9.5%) were called active. The sample holds actives, similar compounds and a random draw of the others, so the mix is not that of the screen. No stated cut-off is given here; in the data, active means activity change below about -70%; inconclusive means no clear call, values can overlap the other calls; inactive means above that. Some compounds were tested as several samples or in several runs, with calls that do not always agree. *1 amine or outer side, *2 acyl side, *3 side chain or, on linkers, in order; H or OH if unused. Where a SMILES comes first, the peptide text is derived from it. Bridges are numbered along the chain shown (N, C = ends). Roman numbers before positions name the chains, in order. [ ]: non-standard residue; d: D form. The star is where a group is joined. Actinocin(9to1) = Cc1c2oc3c(C)ccc(C(=O)[*:1])c3nc-2c(C(=O)[*:2])c(N)c1=O; NMeV = CN[CH](C(=O)O)C(C)C; Cbz = O=C(OCc1ccccc1)*; Sar = CNCC(=O)O

Assay: Toxoplasma gondii ME49Luc growth in HeLa cells, luciferase, no IFN-y, primary screen (AID 1259421)
Details: T. gondii ME49Luc in HeLa, 72 h, stronger effect = lower value, concentration not given here

| Structure (SMILES) | activity change, negative = inhibition |
| --- | --- |
| CC(C)C[C@@H](C=O)NC(=O)[C@H](CC(C)C)NC(=O)[C@H](CC(C)C)NC(=O)OCc1ccccc1 (Cbz-Leu-Leu-Leu-aldehyde) | -62.8% (inactive) and -91.5% (active) |
| C=CCN1CCCC1CNC(=O)c1cc2[nH]nnc2cc1OC (stereo unspecified) | 3.75% (inactive) |
| O=C(NC1CCCCC1)NC1CCCCC1 | 10.9% (inactive) |
| OC[C@H]1O[C@@H](n2cnc3c(NCc4ccco4)ncnc32)[C@H](O)[C@@H]1O | -71.9% (active) |
| CC(=O)NC[C@H]1CN(c2ccc(-c3ccc(CNCc4cn[nH]n4)cc3)c(F)c2)C(=O)O1 | -34.7% (inactive) |
| OC(c1ccccc1)C1CCN(CCc2ccccc2)CC1 (stereo unspecified) | 5.4% (inactive) and 0.692% (inactive) |
| CCOC(=O)CCNc1cc(N2CCc3ccccc3CC2)nc(-c2ccccn2)n1 | -57.4% (inactive) |
| Cc1ccc(NC(=O)c2ccc(CN3CCN(C)CC3)cc2)cc1Nc1nccc(-c2cccnc2)n1 | 3.71% (inactive) and 10.8% (inactive) and -1.32% (inactive) |
| Cc1c2oc3c(C)ccc(C(=O)OC(C)C4NC(=O)C(C(C)C)N(C)C(=O)CN(C)C(=O)C5CCCN5C(=O)C(C(C)C)NC4=O)c3nc-2c(C(=O)OC(C)C2NC(=O)C(C(C)C)N(C)C(=O)CN(C)C(=O)C3CCCN3C(=O)C(C(C)C)NC2=O)c(N)c1=O (stereo unspecified) (I: cyclo([Sar][NMeV]TVP) / II: cyclo([Sar][NMeV]TVP); linker I:3-II:3 via Actinocin(9to1); configuration not given here) | -87.1% (active) |
| COc1c(-c2coc3cc4c(cc3c2=O)CC(O)C(C)(C)O4)ccc2c1C=CC(C)(C)O2 (stereo unspecified) | -80% (active) |
| CCOC(=O)C1=CCCC[C@H]1S(=O)(=O)Nc1ccc(F)cc1Cl | 18.7% (inactive) |
| Cc1noc(-c2ccc(-c3ccc(CC(=O)O)cc3)cc2)c1NC(=O)O[C@H](C)c1ccccc1 | 6.32% (inactive) |
| COC(=O)C1C(O)CCC2CN3CCc4c([nH]c5ccccc45)C3CC21 (stereo unspecified) | 6.81% (inactive) |
| CCN1CCN(Cc2ccc(Nc3ncc(F)c(-c4cc(F)c5nc(C)n(C(C)C)c5c4)n3)nc2)CC1 | -82.7% (active) |
| CC(C)CN(C[C@@H](OP(=O)(O)O)[C@H](Cc1ccccc1)NC(=O)O[C@H]1CCOC1)S(=O)(=O)c1ccc(N)cc1 | -5.19% (inactive) |
| CCC1OC(=O)[C@H](C)C(=O)[C@H](C)[C@@H](OC2O[C@H](C)C[C@H](N(C)C)[C@H]2O)[C@](C)(OC)C[C@@H](C)C(=O)[C@H](C)[C@H]2N(CCCCn3cnc(-c4cccnc4)c3)C(=O)O[C@@]12C (stereo partly specified) | -5.19% (inactive) |

| Structure (SMILES) | activity change, negative = inhibition |
| --- | --- |
| CCCCCCCCCCCCCCCCCCCCCC(=O)O | -1.78% (inactive) |
| CC1(C)[C@@H](O[C@H]2O[C@H](C(=O)O)[C@@H](O)[C@H](O)[C@@H]2O[C@@H]2O[C@H](C(=O)O)[C@@H](O)[C@H](O)[C@H]2O)CC[C@@]2(C)[C@H]3C(=O)C=C4[C@@H]5C[C@@](C)(C(=O)O)CC[C@]5(C)CC[C@@]4(C)[C@]3(C)CC[C@@H]12 | 5.63% (inactive) |
| O=C(N[C@@H](CO)[C@H](O)c1ccc([N+](=O)[O-])cc1)C(Cl)Cl | 5.04% (inactive) |
| CC(=O)Oc1ccc2c(c1C(C)C)CCC1C(C)(C)CCC[C@]21C (stereo partly specified) | -4.41% (inactive) |
| Cc1c2oc3c(C)ccc(C(=O)N[C@@H]4C(=O)N[C@H](C(C)C)C(=O)N5CCC[C@H]5C(=O)N(C)CC(=O)N(C)[C@@H](C(C)C)C(=O)O[C@@H]4C)c3nc-2c(C(=O)N[C@@H]2C(=O)N[C@H](C(C)C)C(=O)N3CCC[C@H]3C(=O)N(C)CC(=O)N(C)[C@@H](C(C)C)C(=O)O[C@@H]2C)c(N)c1=O (I: T[dV]P[Sar][NMeV] / II: T[dV]P[Sar][NMeV]; ester I:1-I:C, II:1-II:C; linker I:N-II:N via Actinocin(9to1)) | -88.5% (active) |
| C=CC(=O)Nc1ccc(Cl)cc1 | 16.9% (inactive) |
| C#C[C@]1(OC(C)=O)CCC2C3CCC4=CC(=O)CC[C@@H]4C3CC[C@@]21C (stereo partly specified) | -79.9% (active) and -90.3% (active) |
| CCC(CC)CC1(C(=O)Nc2ccccc2SC(=O)C(C)C)CCCCC1 | -68.8% (inactive) |
| CN1c2ccccc2C(=O)N2CCc3c([nH]c4ccccc34)C21 (stereo unspecified) | -71.6% (active) |
| COc1cc(/C=C2\CCCN([C@@H](C)c3ccc(F)cc3)C2=O)ccc1-n1cnc(C)c1 | -5.26% (inactive) |
| CCOC(=O)[C@@]1(CCCCCCOc2ccc(Cl)cc2)CO1 | 17.5% (inactive) |
| Cc1cc2c(OCC(CNC(C)(C)C)OC(=O)c3ccccc3)cccc2[nH]1 (stereo unspecified) | 18.3% (inactive) |
| CC(C)Nc1nc2cc(Cl)c(Cl)cc2n1[C@H]1O[C@@H](CO)[C@H](O)[C@@H]1O | -13.6% (inactive) |
| CC[C@@H](C(=O)O)C1CC[C@H](C)C([C@@H](C)[C@H](O)[C@H](C)C(=O)[C@H](CC)C2O[C@]3(C=C[C@@H](O)[C@]4(CC[C@@](C)(C5CC[C@](O)(CC)[C@H](C)O5)O4)O3)[C@H](C)C[C@@H]2C)O1 (stereo partly specified) | -72.7% (active) and -80.8% (active) |
| CN(C)C(=O)c1ccc(S(=O)(=O)c2ccc(NC(=O)C(C)(O)C(F)(F)F)c(Cl)c2)cc1 (stereo unspecified) | -6.06% (inactive) |
